A short description of this test: sensitizers of A549 cells to miR-34 induction, primary screen, imaging, A549 dox-inducible miR-34, nuclei and caspase counts (AID 1347080). Further: test concentration not given here. The following applies: A549 miR-34 inducible, Hoechst nuclei count, 48 h; measured here: relative caspase fold change +Dox/-Dox.
For the compound `Cc1cc2c(F)c(Oc3ncnn4cc(OCC(C)O)c(C)c34)ccc2[nH]1` (centres undefined), the fold change came to 0.907.
With `COC1C(O)CC(=O)OC(C)CC=CC=CC(OC2CCC(N(C)C)C(C)O2)C(C)CC(CC=O)C1OC1OC(C)C(OC2C[C@](C)(O)C(O)C(C)O2)C(N(C)C)C1O` (some centres undefined), the fold change was 0.625.
For `CC(=O)c1cc([N+](=O)[O-])c(Sc2ccc(F)cc2F)s1`, the fold change stood at 0.374.
As for `C[C@]12C[C@@]3(O)O[C@@H](O1)[C@]1(COC(=O)c4ccccc4)[C@H]3C[C@@]12OC1OC(CO)C(O)C(O)C1O` (some centres undefined), the fold change is 0.575.
On to `O=c1[nH]c(=O)n(C2CC(O)C(CO)O2)cc1C(F)(F)F` (centres undefined), for which the fold change was determined as 0.574.
`CC1(C)O[C@@H]2C[C@H]3[C@@H]4CCC5=CC(=O)C=C[C@]5(C)[C@@H]4C(O)C[C@]3(C)[C@@]2(C(=O)CO)O1` (some centres undefined): the fold change was 1.16.
For `O=C(c1ccccc1)c1ccc2nc(NC(=O)c3csc(C4CCN(c5ncnc6ccsc56)CC4)n3)[nH]c2c1`, the fold change was 0.341.
Take `COc1cc(-c2cc(-c3cccc(O)c3)cnc2N)cc(OC)c1OC`: the fold change turned out to be 0.388.
In the case of `CC(=CC(=O)Nc1ccccc1C(=O)O)c1ccc2ccccc2c1`, the fold change came to 1.42.
The result for `O=C(c1cn(Cc2cncn2Cc2ccc(Br)cc2)cc1-c1cccc2ccccc12)N1CCOCC1` reads 0.553.
The result for `C=C[C@]1(C)CC(OC(=O)CSC(C)(C)CNC(=O)C(N)C(C)C)[C@@]2(C)C(C)CC[C@]3(CCC(=O)[C@H]32)C(C)C1O` (some centres undefined) reads 1.9; that for `O=C(O)CC1CC(c2ccccc2)=NO1` (centres undefined), 0.43.
As for `COC(=O)C1=COC(OC2OC(CO)C(O)C(O)C2O)[C@H]2C(CO)=CC[C@H]12` (some centres undefined), the fold change was determined as 0.842.
Take `CC(C)(C(=O)NCC(F)(F)C(F)(F)F)C(=O)NC1C(=O)Nc2ccccc2-c2ccccc21` (centres undefined): the fold change worked out at 0.87.
